Reference: PubChem BioAssay (NCATS)
Several values for one entry are separate records, joined by “and”; a condition that tells them apart may be missing. Equal values may be shown once. A number with no mark means an inactive call. Records with an inconclusive call do not appear. Entries that show only a call come without a potency. Activity calls are given as the source filed them. Unless noted, the call rests on the fitted dose curve; in most records, active means well fitted curve in the direction sought with a large enough effect; inconclusive means small, poorly fitted or top-dose-only effect, or another doubt; inactive means no such curve, though single readings can be large; an effect the other way counts as inactive or inconclusive.

Experiments:
[1] = Cell Viability - HepG2 (AID 433; calls by dose curve;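 further: potency means the concentration at half of the fitted maximal effect; potency for ATP loss meaning cytotoxicity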); settings: qHTS
Outline: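 Read-out is luciferase-based quantitation of cellular ATP as a measure of viable HepG2 cells after 40 h treatment at 37 °C. Signal decrease is scaled between DMSO-only and 100 uM tamoxifen controls, with AC50 fitted by the Hill equation.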

[2] = Cell Viability - MRC5 (AID 434; calls by dose curve;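 further: potency means the concentration at half of the fitted maximal effect; potency reflects cytotoxicity seen as loss of intracellular ATP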); settings: MRC5 lung fibroblast viability, qHTS
Outline: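 qHTS cytotoxicity in human lung fibroblast MRC5 cells; 40 hr treatment, 37 °C; cellular ATP by luciferase luminescence; DMSO = 0%, 100 uM tamoxifen = 100% inhibition; Hill-fit AC50.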

[3] = Cell Viability - NIH 3T3 (AID 541); settings: NIH 3T3 cell viability, qHTS; activity change, negative = cytotoxicity: at 92.2 µM (top of the series); further: nearly all actives have a fitted effect of over 25% in size
Outline: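 Luminescent ATP signal (CellTiter-Glo) served as the viability read-out after NIH 3T3 cells were exposed to compounds over a concentration range for 40 hr at 37 °C. Hill-equation modelling of concentration-response data gave AC50.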

[4] = Cell Viability - HUV-EC-C (AID 542); settings: HUV-EC-C endothelial cell viability, qHTS; series mostly up to 92.2 µM; further: nearly all actives have a fitted effect of over 35% in size
Outline: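 qHTS cytotoxicity: HUV-EC-C, 1000 cells/well, 5 hr settle, compound 40 hr 37 °C, CellTiter-Glo, luminescence. AC50 via Hill equation.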

[5] = Cell Viability - SH-SY5Y (AID 544); settings: SH-SY5Y neuroblastoma cell viability; viability change, negative = cytotoxic: at 92.2 µM (top of the series); further: nearly all actives have a fitted effect of over 55% in size
Outline: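 Luminescent ATP read-out (CellTiter-Glo) measures loss of viable SH-SY5Y neuroblastoma cells after 40 hr compound exposure at 37 °C. AC50 values derive from standard Hill modelling of qHTS concentration-response data.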

[6] = Cell Viability - Renal Proximal Tubule (AID 545); settings: renal proximal tubule cells viability; at 91.7 µM (top of the series), primary cells of rat origin unless noted; further: nearly all actives have a fitted effect of over 40% in size
Outline: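 Luminescent ATP signal (CellTiter-Glo) served as the viability read-out after 40 hr compound exposure of freshly isolated rat proximal tubule cells at 37 °C. Concentration-dependent ATP loss was fitted with the Hill equation to give AC50.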

[7] = Cell Viability - Mesenchymal (AID 546); settings: mesenchymal cells viability, qHTS; series mostly up to 91.7 µM;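 further: cells exposed to compound for 40 hours before reading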
Outline: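 AC50 values reflect the drop in intracellular ATP in a human kidney mesenchymal line derived from normal glomeruli. Treatment lasts 40 hr at 37 °C in complete medium, and the signal comes from CellTiter-Glo luminescence.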

[8] = Cellular Toxicity (caspase-3) Jurkat (AID 655); settings: Jurkat caspase-3 activation, luminescence, DMSO = 0%, tamoxifen = 100%; at 92.2 µM (top of the series);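 further: cells exposed to compound for 16 h at 37 °C before reading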
Outline: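 5000 Jurkat cells/well; compound 16 hr, 37 °C; Caspase-Glo 3/7 added, 20 min RT; luminescence read. Norm: DMSO = 0%, tamoxifen 100 uM = 100%. AC50, Hill model.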

[9] = Cellular Toxicity (caspase-3) HUV-EC-C (AID 656); settings: HUV-EC-C cells, caspase-3 activation (apoptosis), vehicle = 0, 100 µM tamoxifen = 100%; series mostly up to 92.2 µM
Outline: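 qHTS; HUV-EC-C, 1000 cells/well; 5 hr settle, 16 hr cmpd, 37°C; Caspase-Glo 3/7, 20 min RT; luminescence. Norm: DMSO = 0%, tamoxifen 100 uM = 100%. Hill-fit AC50.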

[10] = Cellular Toxicity (caspase-3) SHSY5Y (AID 657); settings: SH-SY5Y caspase-3 activation, DMSO zero, 10 µM staurosporine = 100%; series mostly up to 91.7 µM;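 further: cells exposed to compound for 16 hours at 37 °C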
Outline: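 qHTS, SH-SY5Y, 1500 cells/well, 5 h pre-incubation 37 °C; compound 16 h 37 °C; Caspase-Glo 3/7 1 h RT; luminescence. Norm.: DMSO = 0, 10 uM staurosporine = 100%. Hill fit → AC50.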

[11] = Cellular Toxicity (caspase-3) BJ (AID 658); settings: BJ fibroblasts, luminescence, normalized: DMSO 0%, staurosporine 100%; series mostly up to 91.7 µM
Outline: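 Readout: Caspase-Glo 3/7 luminescence increase in BJ cells after 16 hr treatment at 37 °C. Staurosporine and tamoxifen served as positive controls; AC50 values came from Hill modelling of data normalized to DMSO and 10 uM staurosporine.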

[12] = Cellular Toxicity (caspase-3) MRC-5 (AID 659); settings: MRC-5 cells, luminescence, normalized: DMSO 0%, 10 µM staurosporine 100%; series mostly up to 91.7 µM
Outline: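 Concentration-dependent caspase 3/7 activation is measured in human normal lung fibroblasts (MRC-5) following 16-hour treatment. AC50 values come from standard Hill-equation modeling of luminescence normalized to DMSO and 10 uM staurosporine.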

[13] = Cellular Toxicity (caspase-3) SK-N-SH (AID 661); settings: SK-N-SH caspase-3 activation, qHTS, DMSO as zero, staurosporine as full; series mostly up to 91.7 µM
Outline: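 Human neuroblastoma SK-N-SH, 1500 cells/well, 5 hr pre-incubation, then compound 16 hr, 37 °C. Caspase-Glo 3/7 reagent, 1 hr RT, luminescence. Norm. to DMSO/10 uM staurosporine; Hill-fit AC50.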

[14] = Cellular Toxicity (caspase-3) H-4-II-E (AID 663); settings: H-4-II-E rat hepatoma, scaled: DMSO 0%, 100 µM tamoxifen 100%; series mostly up to 92.2 µM;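 further: cells exposed to compound for 16 hr before readout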
Outline: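 Apoptosis induction is scored as increased luminescence from caspase 3/7 substrate cleavage in rat hepatoma H-4-II-E cells exposed to compound for 16 hr. Activity is scaled between DMSO and 100 uM tamoxifen.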

[15] = Cellular Toxicity (caspase-3) N2a (AID 665); settings: N2a cells, luminescence, normalized: DMSO 0%, 10 µM staurosporine 100%; at 92.2 µM (top of the series);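 further: compound exposure lasted 16 h at 37 °C before readout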
Outline: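 N2a cells, 1500/well, 5 h settle at 37 °C; cpd 16 h, 37 °C; Caspase-Glo 3/7, 1 h RT; luminescence. Norm: DMSO = 0, 10 uM staurosporine = 100%. AC50, Hill fit.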

[16] = molecular target: Cytochrome P450 3A4 (Homo sapiens) (UniProt P08684); experiment: qHTS Assay for Inhibitors and Substrates of Cytochrome P450 3A4 (AID 884); settings: recombinant CYP3A4, Luciferin-PPXE luminescence; series mostly up to 57.1 µM; further: nearly all actives have a fitted effect of over 50% in size
Cytochrome P450 3A4 (Homo sapiens), sequence (P08684 whole entry, looked up): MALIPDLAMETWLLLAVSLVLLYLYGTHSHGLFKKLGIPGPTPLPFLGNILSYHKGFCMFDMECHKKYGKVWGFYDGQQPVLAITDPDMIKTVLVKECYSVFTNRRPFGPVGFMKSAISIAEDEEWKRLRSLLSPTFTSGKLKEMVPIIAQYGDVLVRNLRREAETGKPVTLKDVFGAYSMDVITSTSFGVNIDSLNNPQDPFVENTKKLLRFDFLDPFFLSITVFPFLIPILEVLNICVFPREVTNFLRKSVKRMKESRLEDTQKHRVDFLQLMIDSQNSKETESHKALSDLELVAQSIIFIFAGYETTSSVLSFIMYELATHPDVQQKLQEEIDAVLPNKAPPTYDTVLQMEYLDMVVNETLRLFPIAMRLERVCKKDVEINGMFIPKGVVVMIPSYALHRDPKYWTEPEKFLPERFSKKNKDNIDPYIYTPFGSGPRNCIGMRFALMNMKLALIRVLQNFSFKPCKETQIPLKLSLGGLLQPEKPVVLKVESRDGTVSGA
Outline: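 20 nM human CYP3A4 with 25 uM Luciferin-PPXE (at KM) in 200 mM KPO4, preincubated 10 min with compound; NADPH regeneration started a 60 min RT reaction. Luciferin detected by luminescence, normalized to 57 uM ketoconazole as full inhibition.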

[17] = qHTS Assay for Identification of Small Molecule Inducers of Hypoxia Response (AID 2120; active means well fitted curve in the direction sought with a large enough effect in the signal ratio, with a control signal flat, not every such curve was filed as active; the % refers to the signal ratio); settings: hypoxia response reporter cells, beta-lactamase ratio readout; series mostly up to 104 µM
Outline: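 ME-180 HRE-bla cells plated in Opti-MEM/0.5% dialyzed FBS, rested 4-5 h, then dosed with compound titrations by pin tool. After 17 h at 37 degrees C, CCF4 dye loaded 2.5 h at RT; 460/530 nm ratio gave %Activity and AC50.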

[18] = qHTS assay for small molecule agonists of the antioxidant response element (ARE) signaling pathway measured by Nrf2-dependant transcriptional activity - cell viability counter screen (AID 720653; active means well fitted curve in the direction sought with a large enough effect in the repeat runs; an effect the other way counts as inactive or inconclusive); settings: ARE-bla HepG2 viability, CellTiter-Glo ATP luminescence, 16 h; hits give low values
Outline: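 Cytotoxicity counter screen: intracellular ATP quantified by CellTiter-Glo luminescence in the same ARE-bla HepG2 plates, after 16 h compound exposure and a 2 h beta-lactamase substrate step.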

[19] = qHTS assay for cell viability of HEK293 cells (AID 743288); settings: ATP luminescence (CellTiter-Glo), 18 h; max response: hits give low values; further: nearly all actives have a fitted effect of over 50% in size
Outline: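 HEK293 parental, 2,000 cells/well; ≥5 h pre-incubation 37 C; pintool compound addition; 18 h, 37 C; CellTiter-Glo 30 min RT; luminescence read.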

[20] = molecular target: Mitogen-activated protein kinase 10 (Mus musculus) (UniProt Q61831); experiment: JNK3 AlphaScreen Assay (AID 530; active means well fitted curve in either direction with a large enough effect, not every such curve was filed as active;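 further: kinase came from lysate of stimulated human HepG2 cells; signal reports phosphorylation of biotinylated GST-cJun 1-79 at Ser73 with 10 µM ATP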); settings: JNK3 lysate, c-Jun phosphorylation; series mostly up to 57.1 µM
Outline: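 Compound titrations were preincubated 15 minutes at room temperature with substrate, antibody and pre-activated JNK3-containing HepG2 lysate. Reactions were started with 10 uM ATP and stopped with EDTA-containing bead buffer for AlphaScreen detection.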

SMILES | Potency [1] [µM] | Potency [2] [µM] | activity change, negative = cytotoxicity [3] | Potency [4] | Potency [5] | activity change, negative = cytotoxicity [6] | outcome [7] | caspase-3 activation [8] [%] | outcome [9] | outcome [10] | outcome [11] | outcome [12] | outcome [13] | outcome [14] | caspase-3 activation [15] [%] | Potency [16] | outcome [17] | max response [18] | max response [19] | outcome [20]
C[C@]12CC[C@H]3[C@@H](CCC4=CC(=O)CC[C@@]43C)[C@@H]1CC[C@@H]2O | > 92 | > 92 | -90.5% (active) | inactive | inactive | -15.1% [at 91.7 µM] | inactive | 4.38 | inactive | inactive | inactive | inactive | inactive | inactive | 3.16 | inactive | inactive | -2.92% | -9.57% | –
c1ccc(-c2ccccc2)cc1 | > 92 | > 92 | -5.05% | inactive | inactive | 1.72% | inactive | 0.52 | inactive | inactive | inactive | inactive | inactive | inactive | -1.9 | inactive | inactive | -4.39% and -5.27% | 8.08% and -1.75% | inactive
C=CC1CC=CCC1 (centres undefined) | > 92 | > 92 | 4.42% | inactive | inactive | 3.71% | inactive | 0.736 | inactive | inactive | inactive | inactive | inactive | inactive | -0.281 | inactive | inactive | 1.14% and 1.26% | -5.12% and -6.19% | inactive
Cc1ccc([N+](=O)[O-])cc1C | > 92 | > 92 | -7.46% | inactive | inactive | -10.6% | inactive | -0.46 | inactive | inactive | inactive | inactive | inactive | inactive | -3.15 | inactive | inactive | 4.05% and -7% | -0.535% and -15% | inactive
O=NN(c1ccccc1)c1ccccc1 | > 92 | > 92 | -6.8% | inactive | inactive | -4.13% | inactive | 3.48 | inactive | inactive | inactive | inactive | inactive | inactive | 0.181 | inactive | inactive | -4.67% and 8.95% | -0.72% and 1.61% | inactive
